# From PubChem BioAssay (NCI)
# Where “and” joins values, the source holds several entries; their conditions need not be identical. Equal values may be shown once. This is part of a sample that, as a whole, favours compounds with a hit. Of some 83,000 tested, about 20% had one in any assay.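 Results are percent growth after 48 hours of single-concentration exposure. 100 means growth as in untreated cells, lower positive values show inhibition; negative values down to -100 show cell death.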 A number with no mark means an inactive call. Calls of active or inactive are those of the source. Rule for the calls: active = growth percent below 10; inactive = the rest.
# Assays:
# Assay in all cases: NCI-60 one-dose screen, 48 h (100 = growth as untreated, 0 = no growth, -100 = all killed)
# Details in all cases: 10 µM unless noted
# NCI-H23 lung = test system: NCI-H23 lung
# NCI-H226 lung = test system: NCI-H226 lung
# NCI-H322M lung = test system: NCI-H322M lung
# HOP-62 NSCLC = test system: HOP-62 NSCLC
# NCI-H460 lung = test system: NCI-H460 lung
# HOP-92 NSCLC = test system: HOP-92 NSCLC
# NCI-H522 lung = test system: NCI-H522 lung
# A549/ATCC NSCLC = test system: A549/ATCC NSCLC
# 786-0 renal = test system: 786-0 renal
# COLO 205 colon = test system: COLO 205 colon
# DU-145 prostate = test system: DU-145 prostate
# K-562 leukemia = test system: K-562 leukemia
# MALME-3M melanoma = test system: MALME-3M melanoma
# MDA-MB-231 breast = test system: MDA-MB-231 breast
# RXF 393 renal = test system: RXF 393 renal
# SF-268 CNS = test system: SF-268 CNS
# SF-295 CNS = test system: SF-295 CNS
# SF-539 CNS = test system: SF-539 CNS
# UACC-257 melanoma = test system: UACC-257 melanoma
# M14 melanoma = test system: M14 melanoma
Compound,growth (NCI-H23 lung),growth (NCI-H226 lung),growth (NCI-H322M lung),growth (HOP-62 NSCLC),growth (NCI-H460 lung),growth (HOP-92 NSCLC),growth (NCI-H522 lung),growth (A549/ATCC NSCLC),growth (786-0 renal),growth (COLO 205 colon),growth (DU-145 prostate),growth (K-562 leukemia),growth (MALME-3M melanoma),growth (MDA-MB-231 breast),growth (RXF 393 renal),growth (SF-268 CNS),growth (SF-295 CNS),growth (SF-539 CNS),growth (UACC-257 melanoma),growth (M14 melanoma)
CC(Nc1ncnc2ccc(-c3ccc4oc(N)nc4c3)cc12)c1ccccc1 (stereo not given),16.4%,-10.2% (active),-24.9% (active),-53.1% (active),3.34% (active),-45.9% (active),18.4%,13.3%,-48.2% (active),14%,14%,7.11% (active),-26.5% (active),-38% (active),-77.9% (active),35.6%,-17.4% (active),-89.4% (active),73.4%,23.7%
COc1ccc(NC(=O)Nc2nc3ccc([N+](=O)[O-])cc3s2)cc1,-2.33% (active),6.28% (active),13.1%,25.4%,3.86% (active),-5.8% (active),1.25% (active),30.2%,35.3%,67.9%,24.8%,9.59% (active),-1.52% (active),46.1%,-0.305% (active),38.6%,35.6%,7.77% (active),16%,57.6%
NC1(c2ccc(-c3ccc4ncnc(NCc5ccccc5)c4c3)cn2)COC1,108% and 105%,103% and 111%,109% and 97%,118% and 112%,106% and 112%,112% and 120%,109% and 105%,111% and 109%,115% and 104%,112% and 126%,105% and 97.7%,114% and 100%,106%,105% and 106%,103% and 101%,111% and 113%,102% and 101%,101% and 104%,120% and 109%,134% and 114%
COc1ccc(Nc2ncnc3sc4c(c23)CCN(Cc2ccccc2)C4)cc1,91.8%,84.3%,93.7%,81.9%,71%,85.7%,63.2%,77.3%,76.4%,106%,94.3%,45.3%,107%,87.5%,74.6%,66.1%,67.6%,91.3%,94.6%,81.1%
Cc1ccc(NC(=O)N/N=C/c2c[nH]c3ccccc23)c(C)c1,12.6%,12.6%,42%,34.4%,5.78% (active),16.3%,-36.8% (active),14.9%,-18.4% (active),-51.5% (active),12.9%,10.5%,52.8%,21.1%,-12.3% (active),11.8%,5.78% (active),-5.67% (active),46.5%,12.5%
COc1c(F)ccc(C(=O)Nc2ccc3nc(NC(=O)C4CCCN(S(=O)(=O)c5ccc(C(C)(C)C)cc5)C4)sc3c2)c1F (stereo not given),66.6%,64.1%,80.3%,88.9%,57.3%,6.58% (active),66.7%,64.1%,56%,80.9%,79.5%,26.5%,77.3%,47%,14.9%,68.5%,78.3%,74%,69.3%,87.6%
CC(=O)Nc1ccc(S(=O)(=O)Nc2ccc(-c3ccc4c(c3)NC(=O)/C4=C\c3ccc[nH]3)cc2)cc1,42.1%,85%,64.8%,87%,38.6%,91.5%,75.2%,79.6%,104%,96.6%,93.4%,64.8%,92.5%,88.7%,107%,112%,94.9%,84%,102%,100%
